VDR inhibitor: vitamin D3 receptor (human) inhibition; Potency, µM, hits mostly inhibitors; AID 504847; VDR-SRC2-3 peptide fluorescence polarization, 2 h; P11473; 400,000 tested, 0.93% active
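FP read-out; VDR + SRC2-3 coactivator peptide; 23 nl compound by pintool; 2 h RT incubation; reagents held at 4 deg C, protected from light.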
ALOX12 inh: inhibitors of human 12S-lipoxygenase ALOX12 | P18054 | purified 12hLO, xylenol orange hydroperoxide absorbance | Potency, µM (titrated, usually from 108 µM), most hits filed as inhibitors | 580,000 tested, 1.1% active
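Hydroperoxide product was detected by ferrous iron/xylenol orange as the 573 to 405 nm absorbance ratio. Arachidonic acid at 40 uM (final) was turned over for 30 min at room temperature by 150 nM human 12hLO, pH 7.0 Hepes buffer, after 15 min compound preincubation.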
PLK1 PBD block: blocks phosphopeptide binding to human PLK1 polo-box domain; Potency, µM, most hits filed as inhibitors; P53350; Plk1 PBD binding of FITC phosphopeptide, fluorescence polarization; 360,000 tested, 2.8% active; AID 720504; also: series mostly up to about 57 µM; nearly all actives have a fitted effect of over 65% in size
Target sequence (P53350 whole entry, looked up, the tested form may be a part): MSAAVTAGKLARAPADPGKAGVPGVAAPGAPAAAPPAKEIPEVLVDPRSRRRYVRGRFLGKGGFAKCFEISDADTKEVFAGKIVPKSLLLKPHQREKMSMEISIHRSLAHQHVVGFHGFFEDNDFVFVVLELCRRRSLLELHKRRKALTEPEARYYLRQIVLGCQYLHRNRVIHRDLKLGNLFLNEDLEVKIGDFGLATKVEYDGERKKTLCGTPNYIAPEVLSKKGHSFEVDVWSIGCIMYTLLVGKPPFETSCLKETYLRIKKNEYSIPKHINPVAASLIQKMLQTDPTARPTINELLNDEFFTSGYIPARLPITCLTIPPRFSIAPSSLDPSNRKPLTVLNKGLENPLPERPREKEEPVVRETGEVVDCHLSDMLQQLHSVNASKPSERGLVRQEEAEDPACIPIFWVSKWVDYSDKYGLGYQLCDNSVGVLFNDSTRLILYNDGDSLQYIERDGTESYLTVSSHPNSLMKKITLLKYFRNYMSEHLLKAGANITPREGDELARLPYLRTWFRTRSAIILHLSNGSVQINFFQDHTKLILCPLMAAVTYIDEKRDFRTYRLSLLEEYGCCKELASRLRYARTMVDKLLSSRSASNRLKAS
Sfp inh: blocks B. subtilis Sfp PPTase activity; Q9F4F7; Biochemical Sfp PPTase activity, qHTS; Potency, µM, usual class: inhibitors; 310,000 tested, 3.5% active;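 also: the enzyme is Sfp with the accession as filed and its product quenches rhodamine fluorescence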
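Reaction rates are the 30-min fluorescence difference (ex 525, em 598 nm) in wells containing 15 nM Sfp, 5 uM rhodamine-CoA and 12.5 uM BHQ-2-YbbR at pH 7.6 with 10 mM MgCl2.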
A number is an active result; ! = not confirmed by another sample; [ ] = dose if it differs, or a comment. A selection: hits, their analogues and other compounds. The true share with any hit is near 4.2%. Calls follow the shape of the dose curve; as a rule, active = well fitted curve in the direction sought with a large enough effect; inconclusive = small, poorly fitted or top-dose-only effect, or another doubt; inactive = no such curve, though single readings can be large; an effect the other way counts as inactive or inconclusive.

Screening COc1cc(/C=C2/C(=O)N(c3ccc([N+](=O)[O-])cc3)N=C2N2CCOCC2)ccc1O returned VDR inhibitor inconclusive, ALOX12 inh inactive, PLK1 PBD block 11µM and Sfp inh inactive.
CCN(CC)CC(O)CCCCCCCCC(=O)OC (configuration not stated) was read as VDR inhibitor inactive, ALOX12 inh inactive, PLK1 PBD block inactive and Sfp inh inactive.
`COc1ccc(C(=S)N2CCC(C(N)=O)CC2)cc1Br` gave VDR inhibitor inactive, ALOX12 inh inactive, PLK1 PBD block 19µM and Sfp inh 40µM.
`COC(=O)Nc1ccc(SCC(=O)c2cccc([N+](=O)[O-])c2)cc1` gave VDR inhibitor inconclusive, ALOX12 inh inactive, PLK1 PBD block 13µM and Sfp inh inactive.
For COc1ccc(-c2cccc(CN3CCCC(C)(NC(C)=O)C3)c2)cc1OC (configuration not stated) the results were ALOX12 inh inactive.
`COc1ccccc1-c1nc(C(=O)NCc2ccc(F)cc2)n2ccccc12` gave ALOX12 inh inactive[6.33 µM].
Cc1nc2nc(-c3ccco3)[nH]n2c(=O)c1Cc1ccccc1 was read as VDR inhibitor inactive, ALOX12 inh inactive, PLK1 PBD block inactive and Sfp inh inactive.
C=C(C)C(=O)Nc1cccc(C2=NOC3(C2)C[C@H](C(N)=O)N(C(=O)COc2ccc(Cl)cc2)C3)c1 (some centres not stated) was read as VDR inhibitor inactive, ALOX12 inh inactive, PLK1 PBD block 23.8µM and Sfp inh inactive.
Cc1nn(Cc2c(F)c(F)c(F)c(F)c2F)c(C)c1NC(=O)c1nn(C)cc1Br was read as VDR inhibitor inactive, ALOX12 inh inactive, PLK1 PBD block inactive and Sfp inh inactive.
COc1cc(C2C(C(=O)c3cc4ccccc4o3)=C(O)C(=O)N2c2cc(C)on2)cc(OC)c1OC (configuration not stated) was read as VDR inhibitor inactive, ALOX12 inh 10µM, PLK1 PBD block inactive and Sfp inh inactive.
Screening O=[N+]([O-])c1ccc(NC(=S)N2CCOCC2)cc1 returned VDR inhibitor inactive, ALOX12 inh inactive, PLK1 PBD block inactive and Sfp inh inactive.
For CCNC(=S)N/N=C(\C)c1ccco1 the results were VDR inhibitor inactive, ALOX12 inh inactive, PLK1 PBD block inactive and Sfp inh 56µM.
`CCCC(=O)Nc1ccc(C(=O)COC(=O)C2=COCCO2)cc1` gave VDR inhibitor inactive, ALOX12 inh inactive and PLK1 PBD block inactive.
For CCc1ccc(NC(=O)C(Cc2ccccc2)NS(=O)(=O)c2ccc3c(c2)CCN3C(C)=O)cc1 (configuration not stated) the results were VDR inhibitor inactive and ALOX12 inh inactive.
For CCc1cc(C(=O)Nc2cc(S(=O)(=O)N(CC)CC)ccc2N2CCOCC2)sc1C the results were VDR inhibitor inactive, ALOX12 inh inconclusive and PLK1 PBD block inactive.
For CN1CCN(C2CCN(CCc3ccccc3)C2=O)CC1 (configuration not stated) the results were ALOX12 inh inactive.
For COc1ccc(S(=O)(=O)N2CCCC(C(=O)NCCC(C)C)C2)cc1 (configuration not stated) the results were VDR inhibitor inactive, ALOX12 inh inactive, PLK1 PBD block 23.8µM and Sfp inh inactive.
Screening CSc1ccccc1-c1nnc(-c2ccccc2)o1 returned VDR inhibitor inactive, ALOX12 inh inactive, PLK1 PBD block inactive and Sfp inh inconclusive.
O=C1N=C(N2CCN(c3ccccc3)CC2)S/C1=C/c1cccs1 was read as VDR inhibitor inactive, ALOX12 inh inactive, PLK1 PBD block inactive and Sfp inh inactive.
`C/C(CCc1oc2ccc(Cl)cc2c1-c1ccc(C)o1)=N\O` gave VDR inhibitor inactive, ALOX12 inh inconclusive, PLK1 PBD block inactive and Sfp inh 16µM.
COc1ccc2nc(SCC(=O)N(C3CCCC3)C3CCS(=O)(=O)C3)[nH]c2c1 (configuration not stated) was read as ALOX12 inh inactive.
Screening CCCCC[C@@H]1C=C(C(=O)O)[C@H](c2ccc(Cl)c(Cl)c2)N1S(=O)(=O)c1ccc(C)cc1 returned VDR inhibitor inconclusive, ALOX12 inh inactive and PLK1 PBD block 27µM.
For O=C(NCc1ccco1)c1nn2c(C(F)(F)F)cc(-c3cccs3)nc2c1Br the results were VDR inhibitor inactive, ALOX12 inh inactive, PLK1 PBD block inactive and Sfp inh 20µM.
For CNc1nc(OCC(F)(F)F)nc(N2CCOCC2)n1 the results were VDR inhibitor inactive, ALOX12 inh inactive, PLK1 PBD block 6.7µM and Sfp inh inactive.
For COc1cccc(C2C(C(=O)c3cc4ccccc4o3)=C(O)C(=O)N2c2cc(C)on2)c1OC (configuration not stated) the results were VDR inhibitor inactive, ALOX12 inh inconclusive, PLK1 PBD block inactive and Sfp inh inactive.
`O=C(CSc1ccc(-c2ccco2)nn1)c1cccc([N+](=O)[O-])c1` gave VDR inhibitor inconclusive, ALOX12 inh inactive, PLK1 PBD block inactive and Sfp inh 14.1µM.
Screening Cc1cccc(S(=O)(=O)c2c(N)n(Cc3ccco3)c3nc4ccccc4nc23)c1 returned VDR inhibitor inactive, ALOX12 inh inactive, PLK1 PBD block inactive and Sfp inh inconclusive.
C/C=C\C1=C(CO)C(=O)[C@@H]2OC2C1=O (some centres not stated) was read as Sfp inh 3.2µM.
COc1ccc(C(C(=O)NC2CCCCC2)n2c(=O)c(-c3ccco3)nc3ccccc32)cc1 (configuration not stated) was read as ALOX12 inh inconclusive and PLK1 PBD block inactive.
For COc1ccc(NC(=O)CS(=O)(=O)c2cn(CC(=O)N3CCOCC3)c3ccccc23)cc1OC the results were VDR inhibitor inactive, ALOX12 inh inconclusive, PLK1 PBD block inactive and Sfp inh 56µM.
Screening COc1cccc2cc(-c3cc(=O)oc4ccc(C)cc34)oc12 returned ALOX12 inh inactive.
Cc1ccc(NC(=O)N(Cc2cn(C)c3ccccc23)C2CCCCC2)cc1C was read as VDR inhibitor inactive and ALOX12 inh inactive.
`Clc1ccccc1C=NNc1ccccn1` gave VDR inhibitor inactive, ALOX12 inh inconclusive and PLK1 PBD block inactive.
Cc1cc(SCC(=O)c2cccc([N+](=O)[O-])c2)nc(=O)[nH]1 was read as VDR inhibitor inconclusive, PLK1 PBD block 21µM and Sfp inh 45µM.
Cc1cccc(-n2c(=O)c3c(cc(C)n3C)n(CC(=O)Nc3c(C)cccc3C)c2=O)c1 was read as ALOX12 inh 71µM.
`c1ccc(-c2ccc(N3CCCC4(CCNCC4)C3)cc2)cc1` gave VDR inhibitor inconclusive, ALOX12 inh inconclusive and Sfp inh 28.2µM.
Cc1cc(NC(=O)c2c([N+](=O)[O-])cnn2C)no1 was read as VDR inhibitor inactive, ALOX12 inh inconclusive, PLK1 PBD block inactive and Sfp inh inactive.
For CC1CCCC(NC(=O)CCC(=O)c2ccc(F)cc2)C1C (configuration not stated) the results were VDR inhibitor inactive, ALOX12 inh inactive, PLK1 PBD block 23.8µM and Sfp inh inactive.
For FC(F)(F)c1cccc(N/N=C/c2cccc(Br)c2)c1 the results were ALOX12 inh inactive.
`O=C(NCc1ccco1)c1cnn2c1NC(c1ccc(Br)cc1)CC2C(F)(F)F` (configuration not stated) gave VDR inhibitor inconclusive, ALOX12 inh inactive, PLK1 PBD block 3µM and Sfp inh inactive.
`Cc1ccc(-n2c(O)c(C=Nc3ccccc3-c3n[nH]c(=S)[nH]c3=O)c3ccccc3c2=O)c(C)c1` gave VDR inhibitor inactive, ALOX12 inh 16µM, PLK1 PBD block 27µM and Sfp inh inactive.
